Sampled rows, rich in hits. Any-hit rate of the full collection: about 2.1%.
HIV Env fusion: inhibitors of HIV-1 Env-driven cell-cell fusion, primary screen, HeLa-JRFL effector, CEM21 target cells, luciferase; 360,000 tested, 1.1% active; AID 651610, 2012; inhibition, % at 12.3 µM;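 active = mean replicate inhibition score of at least 50 and every replicate individually at or above 50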;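 also: 0% = plate neutral controls and 100% = maraviroc near 300 nM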
Gli-Sufu block: Gli-Sufu pathway antagonists, primary screen, luciferase luminescence, Sufu-KO-LIGHT cells, uHTS; 340,000 tested, 0.74% active; AID 588413, 2011; Sufu-KO-LIGHT fibroblasts, Gli luciferase reporter luminescence; inhibition, % at 5 µM;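 active = inhibition above about 55%, limit read from the data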;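 also: 0% = DMSO-treated cells and 100% = wells with medium but no cells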
GalR3 antag: GalR3 antagonists in HEK293 cells, primary screen, cell-based, fluorescence readout. 360,000 tested, 0.44% active. inhibition, % at 3 µM. Galanin receptor type 3 (Homo sapiens), O60755. HEK293 GalR3-CNG cAMP membrane potential fluorescence; galR3 body fused to GalR1 C-terminus. AID 651719, 2012;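 active = inhibition above the screen-wide average plus 3 SD, cut at about 13% in these data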;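 also: forskolin and galanin both at EC90 stimulate the cells; cAMP rise reported by CNG channel membrane potential dye signal; 0% = forskolin plus galanin with DMSO and 100% = forskolin alone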
aDG glyco act: activators of alpha-DG glycosylation, primary screen, uHTS, Pro5-aDG cells, AlphaScreen; activation, % at 10 µM; 360,000 tested, 0.22% active; AID 624168, 2012; alpha-DG glycosylation AlphaScreen (IIH6); 0% Pro5, 100% B10-LARGE cell signal;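 active = activation of at least 8% versus controls, or a plate z-score of at least 8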;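 also: Pro5 are CHO cells carrying HIG-tagged alpha-DG that lacks glycosylation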
COUP-TFII inh: NR2F2 transcriptional activity inhibitors, primary screen, cell-based, luciferase reporter, HEK293T, luminescence; inhibition, % at 8.6 µM; HEK293T NGFI-A luciferase reporter; AID 686940, 2013; 370,000 tested, 0.7% active;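 active = inhibition above a per-plate cutoff, mean inhibition of test wells between control levels plus 3 SD, cut at about 38% in these data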;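 also: cells cotransfected with COUP-TFII expression vector driving the NGFI-A reporter; 0% = median of COUP-TF2 test wells and 100% = reporter-only cells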
Target sequence (P24468 whole entry, looked up): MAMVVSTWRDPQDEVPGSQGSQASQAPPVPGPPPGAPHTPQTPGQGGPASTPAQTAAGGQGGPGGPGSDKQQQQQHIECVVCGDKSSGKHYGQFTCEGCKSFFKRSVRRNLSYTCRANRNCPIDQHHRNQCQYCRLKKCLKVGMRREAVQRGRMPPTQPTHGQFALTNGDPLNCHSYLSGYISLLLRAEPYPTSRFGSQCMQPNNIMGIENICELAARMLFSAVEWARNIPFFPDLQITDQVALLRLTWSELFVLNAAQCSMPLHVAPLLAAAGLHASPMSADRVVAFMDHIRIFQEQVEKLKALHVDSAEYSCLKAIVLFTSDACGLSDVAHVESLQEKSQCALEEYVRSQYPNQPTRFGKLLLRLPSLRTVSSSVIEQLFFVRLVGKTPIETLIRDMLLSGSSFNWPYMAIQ
GalR3 conf: GalR3 antagonist hit confirmation, cell-based, fluorescence, triplicate; shares compounds with GalR3 antag; HEK293 GalR3 CNG cAMP biosensor, membrane potential fluorescence; galR3 fused to GalR1 carboxy tail; challenged with forskolin and galanin at EC90; inhibition, % at 3 µM; 1,600 tested, 59% active;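 active = inhibition above the primary screen's cutoff, the mean inhibition of all screened compounds plus 3 SD, cut at about 13% in these data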;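 also: 0% = forskolin plus galanin and 100% = forskolin alone with DMSO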
CNG parental: nonspecific cAMP agonists in parental HEK-CNG cells, counter-screen for GalR3 antagonist project, cell-based, fluorescence, high throughput; shares compounds with GalR3 antag; HEK293-CNG parental cells, cAMP membrane potential fluorescence; normalised: DMSO wells 0%, forskolin wells 100%; activation, % at 3 µM; 1,600 tested, 10% active; in the data active = activation above about 1.3%
* marks the source's active call; other numbers are inactive results; . = no result shown; [ ] = dose if it differs, or a comment.

SMILES	HIV Env fusion	Gli-Sufu block	GalR3 antag	aDG glyco act	COUP-TFII inh	GalR3 conf	CNG parental
C[C@@H]1CN([C@H](C)CO)S(=O)(=O)c2ccc(C#Cc3cccnc3)cc2O[C@H]1CN(C)C(=O)CN(C)C	3[16.7 µM]	.	.	.	.	.	.
CO[C@H]1CN(C)C(=O)c2cc(NC(=O)c3ccccc3F)ccc2OC[C@H](C)N(C)C[C@H]1C	-14[16.7 µM]	.	.	.	.	.	.
COc1cccc(C2C3=C(CC(C)(C)CC3=O)Nc3cc(OC)c(OC)cc32)c1 (configuration not stated)	-7	5	15*	0	-18	23*	0
C/C(=N\OCc1nc2ccccc2c(=O)n1/N=C/c1cc(C)cc([N+](=O)[O-])c1O)c1ccccc1	3	2	67*	0	-29	70*	-1
O=C(COC(=O)c1n[nH]c2ccccc12)NCCc1ccc(Cl)cc1	.	-3	36*	0	-36	56*	1
O=C(COC(=O)/C=C/c1ccco1)NCc1ccccc1Cl	-12	-5	-3	0	-2	.	.
COc1ccc2[nH]c3c(=O)n(CCCCC(=O)NCCC(C)C)c(=S)[nH]c3c2c1	1	2	13*	0	6	-2	0
COc1cc(C(=O)NCCc2cc3c(OC)ccc(OC)c3[nH]c2=O)cc(OC)c1OC	8	-1	14*	0	-12	15*	0
CCOC(=O)c1sc2ncnc(N3CCN(C(=O)OCC)CC3)c2c1C	.	1	15*	0	10	21*	0
CCN(CC)c1ccc(Nc2cc3n(c(=O)n2)CCc2cc(OC)c(OC)cc2-3)cc1	12	-4	47*	0	-12	64*	0
C[C@H](CO)N1C[C@H](C)[C@@H](CN(C)S(=O)(=O)c2ccccc2)Oc2ccc(NC(=O)Nc3ccc4c(c3)OCO4)cc2CC1=O	-4[16.7 µM]	.	.	.	.	.	.
NC(=O)c1cccnc1Nc1ccccc1Cl	-41	-10	19*	0	-2	-6	0
Cc1nn(CC(=O)N2CCCC2)c(=O)c2nn(-c3ccccc3)c(C)c12	-10	0	4	0	-22	.	.
CCCCn1c(-c2nonc2NC(=O)c2ccccc2Cl)nc2ccccc21	8	1	19*	0	-4	0	0
Cc1cccc(CN(C)C[C@@H]2Oc3ncc(-c4cc5ccccc5o4)cc3C(=O)N([C@H](C)CO)C[C@@H]2C)c1	-33[16.7 µM]	.	.	.	.	.	.
CCC(=O)Nc1ccc2c(c1)OC[C@@H](C)N(Cc1cccc(F)c1)C[C@H](C)[C@@H](OC)CN(C)C2=O	-15[16.7 µM]	.	.	.	.	.	.
CC(=O)OCCNc1cc(Sc2nc3ccccc3[nH]2)c2nonc2c1[N+](=O)[O-]	-68	-9	46*	0	4	32*	0
Cc1ccc(-c2cnc3c(c2)C(=O)N([C@H](C)CO)C[C@H](C)[C@H](CN(C)CC2CCCC2)O3)cc1	-3[16.7 µM]	.	.	.	.	.	.
O=C(C[C@H]1CC[C@H](NC(=O)c2cccnc2)[C@@H](CO)O1)NCc1ccc(Cl)c(Cl)c1	-5[16.7 µM]	.	.	.	.	.	.
Cc1ccc(NCSc2ccc(Cl)cc2)cc1	-4	-44	-4	0	-17	.	.
CCCCN(CC)CCNC(=O)c1cc2c(C)nc3ccccc3c2o1	.	18	.	0	0	.	.
COc1ccc(CN(C)C[C@H]2OCCCC[C@@H](C)Oc3ccc(NC(=O)NC4CCCCC4)cc3C(=O)N([C@@H](C)CO)C[C@@H]2C)cc1	-57[16.7 µM]	.	.	.	.	.	.
CCN(CCC#N)c1ccc(N2C(=O)CCCC2=O)cc1[N+](=O)[O-]	18	1	-10	0	-5	.	.
S=C1NNC2(NN1)C1CC3CC(C1)CC2C3	-35	0	15*	0	-3	3	0
CC(C)CC#Cc1ccc2c(c1)O[C@@H](CN(C)C(=O)c1cccnc1)[C@@H](C)CN([C@@H](C)CO)S2(=O)=O	-2[16.7 µM]	.	.	.	.	.	.
SMILES	HIV Env fusion	Gli-Sufu block	GalR3 antag	aDG glyco act	COUP-TFII inh	GalR3 conf	CNG parental
COc1ccc(C(O)c2nccc3cc(OC)c(OC)cc23)cc1OC (configuration not stated)	-2	4	17*	0	22	1	0
O=c1c(Cl)c(NCC2CCCO2)cnn1C12CC3CC(CC(C3)C1)C2 (configuration not stated)	5	-12	15*	0	-24	33*	0
COc1ccc(Cl)cc1NC(=O)Nc1ccccc1SC	11	6	.	0	14	11	0
CCO[C@@H]1OC(C(N)=O)=C[C@H](c2ccc(C(F)(F)F)cc2)[C@H]1CCCO	7	3	16*	0	-18	5	0
Cc1nc(-c2ccc(C(=O)Nc3cccc(Br)c3)cc2)cs1	-145	-116	98*	2	36	102*	0
O=[N+]([O-])c1cc(-c2nnc(N3CCOCC3)c3ccccc23)ccc1N1CCOCC1	14	12	-5	0	5	.	.
COc1ccc(S(=O)(=O)N(C)C[C@H]2OCCCC[C@@H](C)Oc3ccc(NS(=O)(=O)c4cccs4)cc3C(=O)N([C@@H](C)CO)C[C@@H]2C)cc1	-54[16.7 µM]	.	.	.	.	.	.
C[C@H](CO)N1C[C@H](C)[C@@H](CN(C)S(=O)(=O)c2ccc(F)cc2)Oc2ccc(NC(=O)Cc3cn(C)c4ccccc34)cc2CC1=O	-21[16.7 µM]	.	.	.	.	.	.
C=CCn1c(COc2ccc(Cl)cc2)nnc1SCC(=O)c1c(N)n(C)c(=O)n(C)c1=O	0	0	16*	0	21	5	0
CC[C@]12c3[nH]c4ccccc4c3CCN1C(=O)C(CC(=O)NCc1ccco1)C[C@@H]2C(=O)N1CCN(C(=O)C2CC2)CC1 (some centres not stated)	-85	1	-7	0	16	.	.
COc1ccc(N2C(=O)c3ccccc3NC2c2ccc(OC)c(Cn3cc([N+](=O)[O-])cn3)c2)cc1 (configuration not stated)	11	-57	59*	0	-20	24*	0
Cc1cccc(COC[C@H](CC(C)C)N2CCN(C(=O)c3ccc(C(C)(C)C)cc3)CCC2=O)c1	-3	.	-3	0	12	.	.
COc1cc(/C=N/NC(N)=O)ccc1OCC(=O)Nc1ccc(C)c(C)c1	10	-5	24*	0	-25	32*	-1
Cc1nnc(NC(=O)CN2CCN(Cc3ccccc3)CC2)s1	8	8	-8	0	-4	.	.
C[C@H]1CN([C@@H](C)CO)C(=O)c2cc(NS(=O)(=O)c3ccccc3)ccc2O[C@H]1CN(C)C(=O)Nc1ccc(C(F)(F)F)cc1	-30[16.7 µM]	.	.	.	.	.	.
C[C@@H]1CN([C@H](C)CO)S(=O)(=O)c2ccc(-c3cccc(F)c3)cc2O[C@@H]1CN(C)CC1CC1	14[16.7 µM]	.	.	.	.	.	.
C[C@H](CO)N1C[C@H](C)[C@@H](CN(C)C(=O)NC2CCCCC2)OCCCC[C@H](C)Oc2ccc(NC(=O)CCC(F)(F)F)cc2C1=O	-8[16.7 µM]	.	.	.	.	.	.
C[C@@H]1CN([C@H](C)CO)C(=O)c2cc(NC(=O)C3CCCCC3)ccc2O[C@H]1CN(C)C(=O)Nc1ccc(F)cc1	-2[16.7 µM]	.	.	.	.	.	.

High-throughput results deposited in PubChem BioAssay by several laboratories.
